Inconclusive results are not listed. Activity calls are given as the source filed them. Calls come from the whole dose curve; as a rule, active = well fitted cell-killing curve with a large enough effect; inconclusive = small, poorly fitted or top-dose-only effect, or effect the other way; inactive = no such curve, though single readings can be large or run the other way.
Potency is the fitted concentration of half-maximal effect.

The test system of this assay is JEG-3. The experiment in a line: Confirmatory qHTS for gynecologic anti-cancer compounds from libraries of approved drugs and bioactive compounds. Note: nearly all actives have a fitted effect of over 55% in size. Conditions: gynecologic cancer cell panel viability, ATPlite luminescence, 48 h; series mostly up to 57.6 µM. In short, it runs like this:
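Cells (1,000/well) plated 16 h, then exposed 48 h at 37 °C to 11 concentrations (1:3) from 57.5 uM to 0.977 nM. Viability by ATPlite luminescence after 15 min; IC50 derived, with HEK 293T used for selectivity index.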
(In general: qHTS replaces the single test concentration by a dilution series.)
With `CC(=O)Nc1cccc(-n2c(=O)n(C3CC3)c(=O)c3c(Nc4ccc(I)cc4F)n(C)c(=O)c(C)c32)c1`, the Potency result is “inactive”.

For `CCS(=O)(=O)N1CCN(c2ccc(Nc3ncc(C(N)=O)c(NC4CC4)n3)cc2)CC1`, the Potency was 9.68 µM (active). Turning to `C[C@]12CCC(=O)C=C1CC[C@@H]1[C@@H]2[C@@H](O)C[C@@]2(C)[C@H]1CC[C@]2(O)C(=O)CO`, the Potency result is “inactive”.

With `Cc1ccc(C(=O)N(CCCN)C(c2oc3cc(Cl)ccc3c(=O)c2Cc2ccccc2)C(C)C)cc1` (stereo not drawn), the Potency was 0.109 µM (active). Turning to `COc1ccc(-c2nc3ccc(C4=NNC(=O)CC4C)cc3[nH]2)cc1` (stereo not drawn), the Potency is 21.7 µM (active). To `COc1cc2c(c(OC)c1OC)-c1ccc(OC)c(=O)cc1[C@@H](NC(C)=O)CC2` belongs 0.178 µM (active); to `CC(=O)O[C@H]1C(=O)[C@@]2(C)[C@H]([C@H](OC(=O)c3ccccc3)[C@]3(O)C[C@H](OC(=O)[C@H](O)[C@@H](NC(=O)c4ccccc4)c4ccccc4)C(C)=C1C3(C)C)[C@]1(OC(C)=O)CO[C@@H]1C[C@@H]2O`, 0.0259 µM (active); to `CNC1CCC(N(Cc2cccc(-c3ccncc3)c2)C(=O)c2sc3ccccc3c2Cl)CC1` (stereo not drawn), 27.3 µM (active). To `COc1ccccc1N1CCN(CC(O)COc2cccc3ccccc23)CC1` (stereo not drawn) belongs “inactive”. As to `CC(C)(C)C(=O)OCOP(=O)(COCCn1cnc2c(N)ncnc21)OCOC(=O)C(C)(C)C`, the Potency is 2.43 µM (active).

Regarding `CCN(CC)CCOc1ccc(/C(=C(\Cl)c2ccccc2)c2ccccc2)cc1`, the Potency was 89.1 µM (active). As for `C[C@]12CCC(=O)C=C1[C@@H]1C[C@@H]1[C@H]1[C@@H]3[C@@H]4C[C@@H]4[C@@]4(CCC(=O)O4)[C@@]3(C)CC[C@@H]12`, the Potency result was “inactive”. In the case of `Cc1cc(C2CCCCC2)n(O)c(=O)c1`, the Potency is 11.1 µM (active). Turning to `FC(F)(F)c1ccc(/C=C/c2nc(COc3ccc(CCCCn4ccnn4)cc3)co2)cc1`, the Potency is 0.0172 µM (active). In the case of `Cc1cncc2cccc(S(=O)(=O)N3CCCN(C(=O)CN)C[C@@H]3C)c12`, the Potency result was “inactive”. The result for `Cc1cc(Nc2nc(N[C@@H](C)c3ncc(F)cn3)ncc2Cl)n[nH]1` reads “inactive”. As to `CNC(=O)c1nn(C)c2c1C(C)(C)Cc1cnc(Nc3ccc(N4CCN(C)CC4)cc3)nc1-2`, the Potency was 6.85 µM (active). `CC(C)Nc1cc(-c2c[nH]c(C(=O)N[C@H](CO)c3cccc(Cl)c3)c2)c(Cl)cn1`: the Potency was 27.3 µM (active).

The values above are taken from PubChem BioAssay AID1345085 (National Center for Advancing Translational Sciences (NCATS), 2018).
